According to PubChem BioAssay AID485317 (Broad Institute, 2010):
In all, about 290,000 compounds went through this assay and about 11,000 (3.8%) were called active. This is one part of a sample in which actives are shown more often than they occur.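 How the source made its calls: active means mean replicate inhibition above about 79%, with every replicate also reaching it (limit read from the data); inconclusive means only one of the two criteria met; inactive means mean below limit and not every replicate reaching it.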

Target: FAD-linked sulfhydryl oxidase ALR (Homo sapiens) (UniProt P55789)
Sequence (P55789 whole entry, looked up): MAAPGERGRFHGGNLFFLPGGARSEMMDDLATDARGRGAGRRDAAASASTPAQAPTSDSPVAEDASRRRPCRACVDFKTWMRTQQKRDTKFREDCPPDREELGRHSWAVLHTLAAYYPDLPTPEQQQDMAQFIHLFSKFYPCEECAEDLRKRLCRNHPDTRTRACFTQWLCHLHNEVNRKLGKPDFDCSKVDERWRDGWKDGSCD
Test: inhibitors of human ALR sulfhydryl oxidase, primary screen, biochemical, H2O2 detection, HRP-luminol luminescence, single point (AID 485317)
Conditions: purified ALR, DTT oxidation, active compounds read high, concentration not given here

SMILES | inhibition
O=C(OCC(=O)N1CCCCCC1)c1ccc(Br)c(S(=O)(=O)N2CCOCC2)c1 | -8.29% (inactive)
CN(C)CCCN(C(=O)c1ccc(S(=O)(=O)N2CCCCCC2)cc1)c1nc2cc3c(cc2s1)OCCO3 | -4.06% (inactive)
CCCCOC(=O)CCCc1ccc([N+](=O)[O-])cc1[N+](=O)[O-] | -8.65% (inactive)
COc1cc(C(=S)NC2CCCCC2)ccc1O | 98.5% (active)
COc1ccc(C2=NOC(Cn3nc(C(=O)NCc4ccc5c(c4)OCO5)cc3-c3ccccc3)C2)cc1 (stereo unspecified) | -0.145% (inactive)
O=C(Nc1sc2c(c1C(=O)O)CCC2)c1ccccc1F | 98.3% (active)
CC(=O)Nc1ccc(S(=O)(=O)NC(C)C(=O)OCCOc2ccc(F)cc2)cc1 (stereo unspecified) | 0.524% (inactive)
O=C(Oc1ccc(-c2nnco2)cc1)c1ccc(F)c(S(=O)(=O)N2CCOCC2)c1 | -0.68% (inactive)
Cc1ccc(C)c(Cn2nnc3c(=O)[nH]c(C(=O)Nc4ccc(F)cc4)nc32)c1 | 95.6% (active)
O=C(CCc1ccccc1F)N1CCN(c2ccccc2)CC1 | 88% (active)
CC1CCCC(NC(=O)c2cccc(N3CCCC3=O)c2)C1C (stereo unspecified) | 0.109% (inactive)
COc1ccccc1N1CCN(C(=O)c2cc3c(-c4ccc(Cl)cc4)nn(C)c3s2)CC1 | -109% (inactive)
O=C(CCC(=O)c1ccccc1)NCc1cccc(C(F)(F)F)c1 | -5.12% (inactive)
COc1cccc(/C=C/C(=O)OCC(=O)N2CCN(c3ccccc3)CC2)c1 | 27.8% (inactive)
Cc1ccc(-c2csc(NC(=O)c3cnccn3)n2)cc1C | -0.38% (inactive)
Cc1cc(N/N=C\c2ccc(Br)cc2)nc(-n2nc(C)cc2C)n1 | -2.32% (inactive)
O=C(NCc1ccco1)/C(=C/c1cccc([N+](=O)[O-])c1)NC(=O)c1ccco1 | 69.6% (inactive)
COc1cccc(N2CCN(c3ccc4nnc(CCC(=O)N5CCN(C)CC5)n4n3)CC2)c1 | 98.2% (active)
COc1ccc(-c2nc(CS(=O)(=O)CC(=O)NCc3cccc(Br)c3)c(C)o2)cc1 | 22.1% (inactive)

SMILES | inhibition
COc1ccc(-c2cc(C(=O)N(C)Cc3ccc(OC)c(OC)c3OC)c3ccccc3n2)cc1OC | 0.485% (inactive)
COc1ccc(NS(=O)(=O)c2ccc(C)c(C(=O)N(C)Cc3ccc(OC)cc3OC)c2)cc1 | -17.9% (inactive)
Cc1cc(NC(=O)COc2ccc([N+](=O)[O-])cc2)no1 | 8.23% (inactive)
O=C(CNC(=O)c1cccnc1)N/N=C/c1cccnc1 | -3.02% (inactive)
CC1CC(=NNC(=O)C2COc3ccccc3O2)CC(C)(C)C1 (stereo unspecified) | 14.3% (inactive)
COc1cc(C2C(C(=O)c3ccc(C)o3)=C(O)C(=O)N2CCc2ccccc2)ccc1O (stereo unspecified) | 51.3% (inactive)
COc1ccc(Cl)cc1CSc1ncn[nH]1 | 3.36% (inactive)
Cc1ccc(Nc2nnc(SCc3ccccc3)s2)cc1 | -12.9% (inactive)
CC1CCN(C(=O)c2ccc(CSc3ccc(Cl)cc3)cc2)CC1 | -6.8% (inactive)
CCN(Cc1ccccc1)C(=O)Cc1ccc(OC)c(S(=O)(=O)N2CCOCC2)c1 | -3.18% (inactive)
COc1ccc(/C=C/C(=O)c2ccc(NS(=O)(=O)c3ccc(C)cc3)cc2)cc1O | 82.9% (active)
Clc1ccccc1SCc1nc2ccccc2[nH]1 | -0.577% (inactive)
Cc1cccc(C(=O)N[C@H](C(=O)NCc2cccs2)C(C)C)c1 | 0.403% (inactive)
O=C(COc1ccccc1)Nc1cc2c3c(c1)CC(=O)N3CCC2 | -6.99% (inactive)
CC/C(C)=N/Nc1nc2sc3c(c2c(=O)[nH]1)CC(C)(C)OC3 | 15.5% (inactive)
N#C/C(=C\c1ccc(N2CCOCC2)o1)C(=O)N1CCOCC1 | 83.6% (active)
CCCCOc1ccc(NC(=O)CSCC(=O)OCC)cc1 | 98.6% (active)
O=C(COC(=O)c1cccnc1Cl)Nc1ccc(S(=O)(=O)N2CCOCC2)cc1 | -2.58% (inactive)
COc1ccc(C(=O)NCC2CCCCC2)cc1S(=O)(=O)N1CCCC1 | -2.78% (inactive)

SMILES | inhibition
c1ccc2c(CCN3CCNC[C@H]3Cc3cccc4ccccc34)cccc2c1 | -14.6% (inactive)
O=C(CCC(=O)c1cccs1)Nc1nc2ccccc2s1 | -15.5% (inactive)
COC(=O)[C@]1(C)CCC[C@@]2(C)C3CC[C@]4(OC(C)=O)C[C@@]3(CCC21)CC4=NO (stereo partly specified) | -3.27% (inactive)
O=C(CSCc1ccccc1Cl)NNC(=O)c1ccccc1 | 99.6% (active)
Cc1ccccc1Nc1nc(-c2cccnc2)cs1 | 11.2% (inactive)
S=C(Nc1ccc(Br)cc1)NC1CCN(Cc2ccccc2)CC1 | 17% (inactive)
COCCN(Cc1ccccc1)C(=O)Cc1ccc(S(=O)(=O)N2CCOCC2)s1 | 2.09% (inactive)
COc1cc(OC)cc(-c2sc3ccc(OC)cc3c2-c2ccc3cc[nH]c3c2)c1 | 0.621% (inactive)
COc1ccc(/C=N/Nc2nc3ccccc3o2)cc1OC | -12.6% (inactive)
COc1ccc(Cl)cc1NC(=O)COC(=O)c1ccc(Br)o1 | 3.97% (inactive)
Cc1ccc(S(=O)(=O)Nc2nc(C)cc(N/N=C/c3ccc(O)cc3)n2)cc1 | 98.5% (active)
O=C(CCNC(=O)c1ccccc1Cl)NN=Cc1ccco1 | -3.45% (inactive)
O=C(NCc1ccncc1)c1ccc(NS(=O)(=O)c2cccc([N+](=O)[O-])c2)cc1 | -17.6% (inactive)
CC1=NN(c2ccc(Cl)c(C(=O)O)c2)C(=O)/C1=C/c1ccc(-c2ccccc2[N+](=O)[O-])o1 | 71.4% (inactive)
C=CCOc1ccc(/C=C/C(=O)OCC(=O)NC(C)c2ccc(F)cc2)cc1 (stereo unspecified) | -7.12% (inactive)
CSc1nsc(SCC(=O)Nc2cc(C(=O)O)ccc2C)n1 | 8.91% (inactive)
Cc1ccnc(N2CCCC(C(=O)Nc3cc(F)ccc3C)C2)n1 (stereo unspecified) | 87.3% (active)
Cc1ccc(OCC(=O)Oc2ccccc2[N+](=O)[O-])cc1 | 8.6% (inactive)
